Results taken from PubChem BioAssay AID1159580 (chemical genetic matrix, 2015).
The whole screen tested about 5,500 compounds, of which about 2,000 (36%) were called active. Roughly 18% stayed inconclusive and do not appear here. Cut-off read from the data, not from the text of the source: active = normalized growth mostly below about 0.91 (no sharp cut-off); inconclusive = no clear call, values can overlap the other calls; inactive = mostly above about 0.92. This is one part of the list.

Assay: chemical genetic growth profiling, strain panel (AID 1159580);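 note: tested at 20 µM; growth read once vehicle control cultures reached saturation at 30 °C; 1 = growth at the plate median or of vehicle wells; lower values mean less growth of the strain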
Details: growth OD

Measured: normalized growth

CCn1cc(C(=O)O)c(=O)c2cnc(N3CCNCC3)nc21
inactive: S. cerevisiae deletion strains, locus YKL009W, strain mrt4, active compounds read low 1.03 | S. cerevisiae deletion strains, locus YKL068W, active compounds read low 0.994 | S. cerevisiae deletion strains, locus YKL085W, strain MDH1 (second series), active compounds read low 0.984 | S. cerevisiae deletion strains, locus YKL085W, strain MDH1, active compounds read low 0.984 | S. cerevisiae deletion strains, locus YKL160W, strain elf1, active compounds read low 1.03 | S. cerevisiae deletion strains, locus YKL190W, strain CNB1, active compounds read low 1 | S. cerevisiae deletion strains, locus YKR001C, strain vps1, active compounds read low 1.02 | S. cerevisiae deletion strains, locus YKR026C, strain gcn3, active compounds read low 1.01 | S. cerevisiae deletion strains, locus YKR091W, strain srl3, active compounds read low 1 | S. cerevisiae deletion strains, locus YLL001W, strain dnm1, active compounds read low 1.01 | S. cerevisiae deletion strains, locus YLL026W, active compounds read low 1.02 | S. cerevisiae deletion strains, locus YLL041C, strain sdh2, active compounds read low 1.01 | S. cerevisiae deletion strains, locus YLR027C, strain aat2, active compounds read low 1.01 | S. cerevisiae deletion strains, locus YLR039C, strain RIC1, active compounds read low 0.942 | S. cerevisiae deletion strains, locus YLR058C, strain SHM2, active compounds read low 0.988 | S. cerevisiae deletion strains, locus YLR102C, strain apc9, active compounds read low 0.993 | S. cerevisiae deletion strains, locus YLR113W, strain HOG1, active compounds read low 1.02 | S. cerevisiae deletion strains, locus YLR221C, strain rsa3, active compounds read low 1 | S. cerevisiae deletion strains, locus YLR258W, strain gsy2, active compounds read low 1.04 | S. cerevisiae deletion strains, locus YLR262C, strain YPT6 (second series), active compounds read low 0.992 | S. cerevisiae deletion strains, locus YLR262C, strain YPT6, active compounds read low 0.975 | S. cerevisiae deletion strains, locus YLR268W, strain sec22, active compounds read low 0.991 | S. cerevisiae deletion strains, locus YLR320W, strain mms22, active compounds read low 0.968 | S. cerevisiae deletion strains, locus YLR330W, strain CHS5, active compounds read low 0.981 | S. cerevisiae deletion strains, locus YLR342W, strain FKS1 (second series), active compounds read low 0.96 | S. cerevisiae deletion strains, locus YLR342W, strain FKS1, active compounds read low 1.02 | S. cerevisiae deletion strains, locus YLR357W, strain rsc2, active compounds read low 1.01 | S. cerevisiae deletion strains, locus YLR370C, strain arc18, active compounds read low 1.02 | S. cerevisiae deletion strains, locus YLR371W, strain rom2, active compounds read low 0.981 | S. cerevisiae deletion strains, locus YLR384C, strain iki3, active compounds read low 0.999 | S. cerevisiae deletion strains, locus YLR418C, strain cdc73, active compounds read low 0.951 | S. cerevisiae deletion strains, locus YML016C, strain PPZ1, active compounds read low 0.977 | S. cerevisiae deletion strains, locus YML032C, strain rad52, active compounds read low 1 | S. cerevisiae deletion strains, locus YML120C, strain ndi1, active compounds read low 1.03 | S. cerevisiae deletion strains, locus YML124C, strain tub3, active compounds read low 0.985 | S. cerevisiae deletion strains, locus YMR058W, strain fet3, active compounds read low 1.01 | S. cerevisiae deletion strains, locus YMR078C, strain ctf18, active compounds read low 0.98 | S. cerevisiae deletion strains, locus YMR125W, strain sto1, active compounds read low 1.02 | S. cerevisiae deletion strains, locus YMR129W, active compounds read low 1.01 | S. cerevisiae deletion strains, locus YMR205C, strain PFK2, active compounds read low 1 | S. cerevisiae deletion strains, locus YMR223W, strain ubp8, active compounds read low 0.983 | S. cerevisiae deletion strains, locus YMR231W, strain pep5, active compounds read low 1.01 | S. cerevisiae deletion strains, locus YMR263W, strain SAP30, active compounds read low 1.01 | S. cerevisiae deletion strains, locus YMR307W, strain GAS1, active compounds read low 1.01 | S. cerevisiae deletion strains, locus YNL067W, strain RPL9B, active compounds read low 1.03 | S. cerevisiae deletion strains, locus YNL071W, strain lat1, active compounds read low 1.01 | S. cerevisiae deletion strains, locus YNL128W, strain TEP1, active compounds read low 0.977 | S. cerevisiae deletion strains, locus YNL153C, strain GIM3, active compounds read low 1.06 | S. cerevisiae deletion strains, locus YNL183C, strain NPR1, active compounds read low 0.997 | S. cerevisiae deletion strains, locus YNL209W, strain ssb2, active compounds read low 1 | S. cerevisiae deletion strains, locus YNL233W, strain BNI4, active compounds read low 1.02 | S. cerevisiae deletion strains, locus YNL248C, strain rpa49, active compounds read low 1.04 | S. cerevisiae deletion strains, locus YNL250W, strain rad50, active compounds read low 0.964 | S. cerevisiae deletion strains, locus YNL271C, strain bni1, active compounds read low 0.979 | S. cerevisiae deletion strains, locus YNL298W, strain CLA4, active compounds read low 0.978 | S. cerevisiae deletion strains, locus YNL307C, strain MCK1, active compounds read low 0.991 | S. cerevisiae deletion strains, locus YNL322C, strain KRE1 (second series), active compounds read low 1.04 | S. cerevisiae deletion strains, locus YNL322C, strain KRE1, active compounds read low 0.997 | S. cerevisiae deletion strains, locus YNR049C, strain mso1, active compounds read low 1.01 | S. cerevisiae deletion strains, locus YNR052C, strain pop2, active compounds read low 0.979 | S. cerevisiae deletion strains, locus YOL006C, strain TOP1, active compounds read low 1.07 | S. cerevisiae deletion strains, locus YOL012C, strain htz1 0.676 | S. cerevisiae deletion strains, locus YOL147C, strain pex11, active compounds read low 0.991 | S. cerevisiae deletion strains, locus YOR001W, strain rrp6, active compounds read low 1 | S. cerevisiae deletion strains, locus YOR061W, strain CKA2, active compounds read low 0.988 | S. cerevisiae deletion strains, locus YOR069W, strain VPS5, active compounds read low 0.984 | S. cerevisiae deletion strains, locus YOR070C, strain gyp1, active compounds read low 1.02 | S. cerevisiae deletion strains, locus YOR080W, strain dia2, active compounds read low 1.02 | S. cerevisiae deletion strains, locus YOR083W, strain WHI5, active compounds read low 0.993 | S. cerevisiae deletion strains, locus YOR106W, strain vam3, active compounds read low 1.04 | S. cerevisiae deletion strains, locus YOR136W, strain idh2, active compounds read low 0.995 | S. cerevisiae deletion strains, locus YOR144C, strain elg1, active compounds read low 0.988 | S. cerevisiae deletion strains, locus YOR184W, strain ser1, active compounds read low 1 | S. cerevisiae deletion strains, locus YOR231W, strain MKK1, active compounds read low 1.03 | S. cerevisiae deletion strains, locus YOR265W, strain rbl2, active compounds read low 1.02 | S. cerevisiae deletion strains, locus YOR270C, strain vph1, active compounds read low 1.16 | S. cerevisiae deletion strains, locus YOR290C, strain snf2, active compounds read low 1.04 | S. cerevisiae deletion strains, locus YOR316C, strain cot1, active compounds read low 0.99 | S. cerevisiae deletion strains, locus YPL051W, strain arl3, active compounds read low 1.02 | S. cerevisiae deletion strains, locus YPL078C, strain atp4, active compounds read low 1.04 | S. cerevisiae deletion strains, locus YPL106C, strain sse1, active compounds read low 1.01 | S. cerevisiae deletion strains, locus YPL240C, strain hsp82, active compounds read low 1 | S. cerevisiae deletion strains, locus YPL256C, strain CLN2, active compounds read low 1.08 | S. cerevisiae deletion strains, locus YPR119W, strain clb2, active compounds read low 0.993 | S. cerevisiae deletion strains, locus YPR141C, strain kar3, active compounds read low 0.981 | S. cerevisiae deletion strains, locus YPR163C, strain tif3, active compounds read low 0.984 | S. cerevisiae deletion strains, locus YPR167C, strain met16, active compounds read low 0.979 | S. cerevisiae deletion strains, strain wtn01, active compounds read low 0.982 | S. cerevisiae strains, strain wild type, active compounds read low 0.998
